# Reference: PubChem BioAssay (NCATS)
# Inconclusive results are not listed. Entries that show only a call come without a potency. Active and inactive are the calls of the source. Unless noted, the call rests on the fitted dose curve; in most records, active means well fitted curve in the direction sought with a large enough effect; inconclusive means small, poorly fitted or top-dose-only effect, or another doubt; inactive means no such curve, though single readings can be large; an effect the other way counts as inactive or inconclusive.
# What was measured:
# [1] = target: Ubiquitin carboxyl-terminal hydrolase 1 (Homo sapiens) (UniProt O94782); test: Inhibitors of USP1/UAF1: Pilot qHTS (AID 504865); settings: purified USP1/UAF1, Ub-rhodamine cleavage fluorescence; series mostly up to 114 µM; further: nearly all actives have a fitted effect of over 35% in size; further: potency means the concentration at half of the fitted maximal effect
# Ubiquitin carboxyl-terminal hydrolase 1 (Homo sapiens), sequence (O94782 whole entry, looked up): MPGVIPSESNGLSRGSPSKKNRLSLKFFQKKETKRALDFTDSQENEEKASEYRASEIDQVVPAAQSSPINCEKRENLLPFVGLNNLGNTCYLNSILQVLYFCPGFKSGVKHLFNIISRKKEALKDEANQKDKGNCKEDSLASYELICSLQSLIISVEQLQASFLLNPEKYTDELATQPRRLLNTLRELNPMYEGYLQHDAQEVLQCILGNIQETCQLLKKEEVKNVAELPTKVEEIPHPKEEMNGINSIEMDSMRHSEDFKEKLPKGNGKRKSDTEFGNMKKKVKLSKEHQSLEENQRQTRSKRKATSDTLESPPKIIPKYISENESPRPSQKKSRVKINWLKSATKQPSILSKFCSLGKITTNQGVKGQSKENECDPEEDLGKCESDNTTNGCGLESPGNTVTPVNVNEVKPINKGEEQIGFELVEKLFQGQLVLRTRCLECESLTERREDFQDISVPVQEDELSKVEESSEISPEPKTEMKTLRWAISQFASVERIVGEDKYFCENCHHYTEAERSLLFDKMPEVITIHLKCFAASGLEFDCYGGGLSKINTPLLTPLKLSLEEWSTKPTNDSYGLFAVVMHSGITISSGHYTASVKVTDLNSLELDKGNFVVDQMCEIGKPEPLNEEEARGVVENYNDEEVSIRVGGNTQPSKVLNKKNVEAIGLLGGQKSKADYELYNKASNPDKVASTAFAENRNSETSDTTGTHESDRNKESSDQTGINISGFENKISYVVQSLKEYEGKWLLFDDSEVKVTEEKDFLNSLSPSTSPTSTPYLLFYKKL
# Outline: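 USP1/UAF1 complex (1nM) preincubated with compound 15 min at room temperature, then Ub-Rho substrate (150nM final) added. Fluorescence read kinetically at 480/540 nm, 6 reads every 60 seconds. Buffer: 50mM HEPES pH 7.8, 0.5mM EDTA, 0.1 mg/ml BSA, 1mM TCEP, 0.01% Tween-20.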
# [2] = target: ATPase family AAA domain-containing protein 5 (Homo sapiens) (UniProt Q96QE3); test: Validation screen for small molecules that inhibit ELG1-dependent DNA repair in human embryonic kidney (HEK293T) cells expressing luciferase-tagged ELG1 (AID 493107); settings: HEK293T ELG1-luciferase level, luminescence, 5-fluorouridine co-treatment, 16 h; series mostly up to 46.1 µM;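 further: cells co-treated with the DNA-damaging agent 5-fluorouridine alongside compound; inhibitors lower the ELG1-luciferase luminescence signal; nearly all actives have a fitted effect of over 70% in size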
# ATPase family AAA domain-containing protein 5 (Homo sapiens), sequence (Q96QE3 whole entry, looked up, the tested form may be a part): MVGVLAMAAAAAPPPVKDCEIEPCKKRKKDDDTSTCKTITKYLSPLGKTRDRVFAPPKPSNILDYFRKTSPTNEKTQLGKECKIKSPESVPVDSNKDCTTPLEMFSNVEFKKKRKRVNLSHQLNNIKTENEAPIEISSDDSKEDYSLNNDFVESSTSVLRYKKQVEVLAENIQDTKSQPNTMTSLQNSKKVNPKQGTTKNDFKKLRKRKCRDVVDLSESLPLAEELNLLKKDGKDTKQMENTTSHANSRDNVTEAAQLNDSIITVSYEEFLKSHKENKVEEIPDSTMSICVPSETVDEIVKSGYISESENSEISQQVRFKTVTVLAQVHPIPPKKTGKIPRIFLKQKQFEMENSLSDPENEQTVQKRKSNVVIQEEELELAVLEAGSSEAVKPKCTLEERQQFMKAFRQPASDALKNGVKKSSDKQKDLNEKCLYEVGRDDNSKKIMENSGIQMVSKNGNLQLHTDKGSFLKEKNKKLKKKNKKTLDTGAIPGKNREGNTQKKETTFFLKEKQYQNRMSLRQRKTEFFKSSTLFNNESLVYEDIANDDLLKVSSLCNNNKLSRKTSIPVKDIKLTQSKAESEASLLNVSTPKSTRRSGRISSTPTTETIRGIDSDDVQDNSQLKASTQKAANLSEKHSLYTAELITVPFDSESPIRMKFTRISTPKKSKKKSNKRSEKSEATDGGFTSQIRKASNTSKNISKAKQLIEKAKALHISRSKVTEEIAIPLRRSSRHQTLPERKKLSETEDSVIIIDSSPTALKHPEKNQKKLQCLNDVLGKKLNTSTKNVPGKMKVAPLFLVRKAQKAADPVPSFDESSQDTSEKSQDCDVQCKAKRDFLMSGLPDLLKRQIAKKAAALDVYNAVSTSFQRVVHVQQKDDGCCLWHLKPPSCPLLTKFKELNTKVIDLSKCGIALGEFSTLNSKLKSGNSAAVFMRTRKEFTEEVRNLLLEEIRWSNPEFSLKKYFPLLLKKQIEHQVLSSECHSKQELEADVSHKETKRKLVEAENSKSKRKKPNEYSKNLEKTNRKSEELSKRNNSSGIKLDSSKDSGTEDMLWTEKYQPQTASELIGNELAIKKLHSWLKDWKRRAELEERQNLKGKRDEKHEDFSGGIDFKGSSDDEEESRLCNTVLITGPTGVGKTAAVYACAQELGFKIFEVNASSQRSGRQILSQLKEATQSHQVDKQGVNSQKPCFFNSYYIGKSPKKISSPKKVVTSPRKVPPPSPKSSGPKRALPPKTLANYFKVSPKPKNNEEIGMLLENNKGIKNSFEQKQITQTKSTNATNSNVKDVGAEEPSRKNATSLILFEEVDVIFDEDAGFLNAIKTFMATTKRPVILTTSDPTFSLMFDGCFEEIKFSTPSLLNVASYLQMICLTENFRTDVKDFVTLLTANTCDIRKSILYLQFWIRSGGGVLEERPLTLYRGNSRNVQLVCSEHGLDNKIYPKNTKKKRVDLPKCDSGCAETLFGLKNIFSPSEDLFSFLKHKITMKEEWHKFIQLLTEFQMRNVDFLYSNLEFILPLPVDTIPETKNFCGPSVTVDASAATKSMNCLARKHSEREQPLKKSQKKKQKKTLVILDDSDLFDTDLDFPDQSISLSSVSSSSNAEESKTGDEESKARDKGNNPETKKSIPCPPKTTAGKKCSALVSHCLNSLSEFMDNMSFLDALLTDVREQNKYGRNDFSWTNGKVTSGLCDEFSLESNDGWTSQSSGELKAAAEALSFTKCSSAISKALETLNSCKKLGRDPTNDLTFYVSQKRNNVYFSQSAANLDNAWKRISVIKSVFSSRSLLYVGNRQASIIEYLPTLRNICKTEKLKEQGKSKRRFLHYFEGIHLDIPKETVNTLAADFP
# From the text: (§1) NIH Molecular Libraries Probe Production Network [MLPCN]
# (§2) NIH Chemical Genomics Center [NCGC]
# Assay Provider: Kyungjae Myung, NHGRI, NIH
# Keywords: MLPCN, qHTS, NCGC, genotoxicity, cancer
# Cancer cells divide rapidly compared to normal cells in the body. During cell division, cancer cells need to duplicate their genome by DNA replication. The failure of genome duplication leads to cancer cells' death. Therefore, inhibitors of DNA replication could specifically kill cancer cells. Based on this concept, many chemotherapeutic agents were developed and have been used to treat cancer patients. However, there are a limited number of agents available in the clinical setting, and some of those that do exist have low efficacy and severe side effects. Therefore, if we can find the compounds that effectively block DNA replication either by directly damaging DNA or by inhibiting other cellular mechanisms, the options for cancer treatment will be broadened. With this in mind, we developed a quantitative high-throughput ELG1-luciferase reporter gene assay. Small molecules that specifically block ELG1 function in response to DNA damage can be identified by monitoring the suppression of luciferase activity. Since ELG1 defines a pathway for repairing DNA damage, agents blocking ELG1 function can be used to sensitize cancer cells to chemotherapeutic agents whose mechanism of action involves the induction of DNA damage.
# For genotoxicity screening, 2,000 cells in 4 uL/well were dispensed into white, solid-bottom 1536-well plates using a solenoid-based dispenser. Following transfer of 1 uL 5-Fluorouridine and 23 nL compound or DMSO vehicle by a pin tool, the plates were incubated 16 hr at 37 °C and 5% CO2. 5 ul ONE-Glo (Promega) was then added to each plate and following a 30 min incubation at room temperature, luciferase activity was quantified on a ViewLux CCD-based plate reader.
# [3] = Nrf2 qHTS screen for inhibitors: Validation (AID 493153; active means well fitted inhibition curve with a large enough effect in the main read-out, with a control signal flat, not every such curve was filed as active; further: potency means the concentration at half of the fitted maximal effect); settings: A549 ARE-Fluc reporter, 18-24 h; Potency: luciferase luminescence; viability change: measured here: cytotoxicity max response; luciferase luminescence, at 46.1 µM (top of the series)
# Outline: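 Concentration-response on A549 ARE_Fluc reporter cells exposed 18-24 h at 37 C, 5% CO2. Cytotoxicity read first by CellTiter-Fluor fluorescence (Ex 405/Em 525), then Nrf2 inhibition by BugLite luminescence after 15 min.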
# [4] = qHTS for Inhibitors of Cell Surface uPA Generation: Validation Assay (AID 493164); settings: mouse cells, plasminogen activation; series mostly up to 38.3 µM;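 further: RAW 264.7 macrophage cells exposed to compound for 18 h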
# Outline: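 ATP-Lite luminescence read-out: ATP remains high when uPA activity-dependent LF translocation into the cytoplasm is blocked. RAW 264.7 cells, 18 h compound exposure at 37 C; 7-point titration, 2.45 nM to 38.3 uM final.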
# [5] = target: Peptidyl-prolyl cis-trans isomerase NIMA-interacting 1 (Homo sapiens) (UniProt Q13526); test: qHTS Validation Assay to Find Inhibitors of Pin1 (AID 504536; active means well fitted inhibition curve with a large enough effect in the polarisation, with a control signal flat, not every such curve was filed as active; the % refers to the polarisation); settings: Pin1 fluorescence polarization peptide binding assay; series mostly up to 57.5 µM
# Peptidyl-prolyl cis-trans isomerase NIMA-interacting 1 (Homo sapiens), sequence (Q13526 whole entry, looked up): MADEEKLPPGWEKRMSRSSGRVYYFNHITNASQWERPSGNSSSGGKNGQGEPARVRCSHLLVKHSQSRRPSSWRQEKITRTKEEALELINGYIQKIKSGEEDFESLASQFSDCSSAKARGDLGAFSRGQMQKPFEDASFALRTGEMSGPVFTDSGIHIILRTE
# From the text: as §1, §2
# The unique chemical properties of Pro allow for the adoption of two completely distinct amide bond conformations (cis and trans). Peptidyl-prolyl cis/trans isomerases (PPIases) are evolutionary conserved enzymes that catalyze cis/trans isomerization of peptidyl-prolyl peptide bonds. Distinct from all other PPIases such as cyclophilins and FK506-binding proteins (FKBPs), Pin1 binds a subset of phos.Ser/Thr-Pro-containing proteins using its protein-targeting WW domain and isomerizes only specific phos.Ser/Thr-Pro bonds, which cannot be effectively catalyzed by other known PPIases.
# Pin1-catalyzed conformational regulation can control a spectrum of activities of many key regulators in diverse cellular processes such as cell growth, genotoxic and other stress responses, immune response, germ cell development, neuronal differentiation and survival. Pin1 has emerged as a novel molecular timer that modulates its multiple targets at various steps of a given cellular process to synergistically control the amplitude and duration of a cellular response or process. Importantly, Pin1 is tightly regulated by multiple levels and its deregulation has an important role in a growing number of pathological conditions, including cancer, Alzheimer's disease, aging, asthma and microbial infection, providing a potentially new therapeutic option.
# The goal of this screen is to find small-molecule inhibitors of Pin1 using a fluorescence polarization competition assay. A HiFluor-488-labeled peptide binds to the active site of Pin1 and can be displaced by compounds. Compounds were screened as a concentration-titration series that ranged from 57 uM to 0.7 nM.
# (§3) NCGC Assay Protocol Summary:
# Pin1 (0.6 uM) was dispensed into black, solid 1536-well plates at 2 uL/well in 10 mM HEPES (pH 7.5), 10 mM NaCl, 0.01% Tween20, 1 mM DTT, and 1% glycerol. Then, 23 nL of compounds or DMSO were delivered to each well using a pin tool. […] The plates were measured on a ViewLux plate reader for fluorescence polarization signal using a 480/20 nM nm excitation filter and 540/25 nM nm S and P emission filters with a 20 second exposure. The %Activity was determined from the corrected fluorescence polarization values. […]
# Concentration-response curves were fitted to the signals arising from the resulting fluorescence polarization. The concentration-effect curves were then classified based on curve quality (r2), response magnitude and degree of measured activity, and compounds were subsequently categorized based on their curve class.
# Keywords: Peptidyl prolyl isomerase, Pin1, fluorescence polarization, MLSMR, MLPCN, NIH Roadmap, qHTS, NCGC
# [6] = target: Phosphoglycerate kinase, glycosomal (Trypanosoma brucei brucei) (UniProt P07378); test: qHTS Validation Assay to Find Inhibitors of Phosphoglycerate Kinase (AID 504547); settings: enzymatic PGK inhibition, coupled luminescence read-out; series mostly up to 57.5 µM
# Phosphoglycerate kinase, glycosomal (Trypanosoma brucei brucei), sequence (P07378 whole entry, looked up): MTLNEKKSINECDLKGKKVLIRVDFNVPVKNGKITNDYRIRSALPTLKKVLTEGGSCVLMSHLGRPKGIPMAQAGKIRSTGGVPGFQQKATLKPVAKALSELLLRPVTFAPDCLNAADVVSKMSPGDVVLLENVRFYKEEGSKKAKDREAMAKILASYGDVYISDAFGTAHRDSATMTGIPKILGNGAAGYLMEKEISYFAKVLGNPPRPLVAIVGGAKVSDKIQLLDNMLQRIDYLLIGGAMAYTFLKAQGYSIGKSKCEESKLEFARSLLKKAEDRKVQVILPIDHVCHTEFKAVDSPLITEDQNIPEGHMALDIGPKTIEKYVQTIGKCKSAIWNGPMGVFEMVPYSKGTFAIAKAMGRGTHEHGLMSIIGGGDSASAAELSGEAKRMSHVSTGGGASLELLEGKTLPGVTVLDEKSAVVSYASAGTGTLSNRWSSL
# Outline: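 In TEA buffer (100mM, pH 7.6) containing 5mM MgCl2 and 0.01% Tween-20, the GAPDH-coupled PGK reaction proceeded for 60 minutes at room temperature before a single luminescence reading using Kinase-Glo Plus.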
# [7] = target: phosphoglycerate mutase (Leishmania major) (UniProt Q4Q090); test: qHTS Validation Assay to Find Inhibitors of Phosphoglycerate Mutase (AID 504548); settings: biochemical enzyme activity; series mostly up to 57.5 µM
# phosphoglycerate mutase (Leishmania major), sequence (Q4Q090 1-553): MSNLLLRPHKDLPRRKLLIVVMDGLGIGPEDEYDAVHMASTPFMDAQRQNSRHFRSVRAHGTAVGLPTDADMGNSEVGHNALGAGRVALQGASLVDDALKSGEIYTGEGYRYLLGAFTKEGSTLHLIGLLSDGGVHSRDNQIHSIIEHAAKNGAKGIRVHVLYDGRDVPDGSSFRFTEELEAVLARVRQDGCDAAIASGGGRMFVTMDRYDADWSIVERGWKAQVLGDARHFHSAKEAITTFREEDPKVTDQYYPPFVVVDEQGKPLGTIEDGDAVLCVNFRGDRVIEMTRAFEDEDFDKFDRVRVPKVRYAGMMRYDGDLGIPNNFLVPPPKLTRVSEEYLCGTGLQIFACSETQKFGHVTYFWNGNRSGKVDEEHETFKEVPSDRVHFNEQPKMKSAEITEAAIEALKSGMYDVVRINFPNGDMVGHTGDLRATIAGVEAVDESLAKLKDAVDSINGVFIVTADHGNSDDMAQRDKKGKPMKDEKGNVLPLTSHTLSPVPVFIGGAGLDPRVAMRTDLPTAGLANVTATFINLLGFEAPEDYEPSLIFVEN
# From the text: as §1, §2
# PI Name: Malcolm Walkinshaw, University of Edinburgh
# Several species of the Trypanosomatidae family of parasitic protozoans cause a spectrum of diseases throughout the tropical and subtropical world. Sleeping sickness, caused by two subspecies of Trypanosoma brucei, is endemic to areas of sub-Saharan Africa, while Chagas disease, a manifestation of Trypanosoma cruzi infection, is prevalent throughout Central and South America. In addition, many species of Leishmania are responsible for a range of cutaneous and visceral diseases, causing ulcers, destructive lesions and kalaazar, a lethal infection of the viscera. Collectively, these organisms infect 30 million people worldwide (~500 million live in endemic areas), and account for ~130,000 deaths annually. Given their debilitating and prevalent nature, trypanosomatid parasites impose a heavy medical, economic and social burden on entire populations, primarily in the developing world. The problem is further exacerbated by the fact that existing treatments have progressed little in the past 50 years, and current drugs show high toxicity and poor efficacy.
# Blood-stream stages of T. brucei are entirely dependent on glycolysis as a source of ATP, and the tricarboxylic acid cycle and oxidative phosphorylation are both repressed. Glycolysis in axenically cultured T. cruzi, representing the intracellular pathogenic stage, is also essential for these parasites. […] Previous studies have shown that the glycolytic enzyme, phosphoglycerate mutase (PGAM), is a viable target for drugs to kill these parasites. […] Furthermore, the cobalt centers present within PGAM are only found in trypanosomatid and plant PGAMs, and are known to be required for activity, thereby providing an additional target. Moreover, trypanosomatid PGAMs are completely different from the enzyme that performs the same function in humans: the parasite and host enzymes share no structural or even mechanistic features; specificity is therefore unlikely to be an issue.
# as §3
# Briefly, 3ul of substrate buffer (all columns) are dispensed into Greiner white solid bottom 1536-well assay plates. Compounds are then transferred via Kalypsys pin tool equipped with 1536-pin array (10nl slotted pins, V&P Scientific, San Diego, CA). Following addition of compound, 1ul of Lm PGAM (1.25nM final concentration, columns […]) is added to initiate the reaction; columns 3-4 receive only TEA buffer as negative controls. […] Kinase-GloPlus reagent is added (2ul) and plates incubated for 10 minutes, before being transferred to a ViewLux high-throughput CCD imager (PerkinElmer) wherein single end-point measurements of luminescence are acquired using a clear filter. […]
# [8] = target: Thyrotropin-releasing hormone receptor (Homo sapiens) (UniProt P34981); test: qHTS for Small Molecule Agonists and Allosteric Enhancers of Human TRH Receptor: Validation Screen for Agonists (AID 493127;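 active means calcium activation more than 3 SD above the typical response in the agonist read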;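 further: intracellular calcium rise by fluo-8 fluorescence before TRH EC20 addition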); settings: TRH receptor agonist cell assay; at 2 µM; stronger effect = higher value
# Thyrotropin-releasing hormone receptor (Homo sapiens), sequence (P34981 whole entry, looked up): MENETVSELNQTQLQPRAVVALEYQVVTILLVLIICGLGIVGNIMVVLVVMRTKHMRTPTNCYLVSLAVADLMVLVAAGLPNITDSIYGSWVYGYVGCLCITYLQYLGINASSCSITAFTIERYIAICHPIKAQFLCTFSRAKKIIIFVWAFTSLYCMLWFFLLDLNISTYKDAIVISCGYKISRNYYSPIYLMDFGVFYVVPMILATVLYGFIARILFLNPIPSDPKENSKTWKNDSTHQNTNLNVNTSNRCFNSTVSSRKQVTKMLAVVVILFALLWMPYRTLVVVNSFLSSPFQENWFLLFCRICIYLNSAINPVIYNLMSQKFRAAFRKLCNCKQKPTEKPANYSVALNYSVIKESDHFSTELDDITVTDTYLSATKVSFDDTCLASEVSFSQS
# Outline: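 Compound-evoked intracellular calcium release in fluo-8-loaded TRHR cells, read kinetically on FDSS (Ex 480/Em 530, 1 s/cycle) after 23 nL pintool transfer. Agonist phase preceded 10 nM TRH EC20 addition.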
# [9] = target: Galactokinase (Homo sapiens) (UniProt P51570); test: qHTS Validation Assay for Inhibitors of Human Galactokinase (GALK) (AID 493189); settings: purified human GALK enzyme activity, qHTS 7-point titration; series mostly up to 57.5 µM
# Galactokinase (Homo sapiens), sequence (P51570 whole entry, looked up): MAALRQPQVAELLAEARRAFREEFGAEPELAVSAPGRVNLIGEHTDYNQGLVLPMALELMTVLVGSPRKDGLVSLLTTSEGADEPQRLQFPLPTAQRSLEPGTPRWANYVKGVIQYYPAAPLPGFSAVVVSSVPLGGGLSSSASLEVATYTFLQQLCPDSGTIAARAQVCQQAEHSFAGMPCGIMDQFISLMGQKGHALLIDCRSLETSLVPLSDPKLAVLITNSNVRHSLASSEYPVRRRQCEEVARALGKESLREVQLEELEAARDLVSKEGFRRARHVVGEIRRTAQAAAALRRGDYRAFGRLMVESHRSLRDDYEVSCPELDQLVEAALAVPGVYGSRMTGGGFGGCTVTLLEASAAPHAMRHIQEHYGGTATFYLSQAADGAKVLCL
# Outline: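 GALK (5 nM) with 35 uM ATP and 100 uM galactose in HEPES pH8.0, MgCl2, NaCl, DTT, BSA; 1 h at room temperature. Residual ATP read by Kinase-Glo Plus luminescence after 10 min.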
# [10] = Validation screen for small molecules that induce DNA re-replication in SW480 colon adenocarcinoma cells (AID 504364); settings: DNA re-replication phenotype (high-content imaging); series mostly up to 46.1 µM
# Outline: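 Image-based DNA content read-out: Hoechst stain 40 min, total nuclear fluorescence intensity (ex 405 nm, em 500-530 nm) after 48 h compound exposure of 250 SW480 cells/well at 37 C, 5% CO2, versus DMSO vehicle.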
smiles,measurement,setting,value
OC(C#CCN1CCCC1)(c1ccccc1)c1ccccc1,Potency,[1],inactive
OCc1ccccn1,Potency,[1],inactive
O[C@@H](c1cc(C(F)(F)F)nc2c(C(F)(F)F)cccc12)[C@H]1CCCCN1,Potency,[1],inactive
COc1ccc2c(c1)c1c3n2CCN(C)C3=NCC1,Potency,[1],inactive
O=S(=O)(O)c1ccc(O)cc1,Potency,[1],inactive
CC(C)Cn1cnc2c1c(=O)n(C)c(=O)n2C,Potency,[1],inactive
CN(C)CCOC(=O)C(c1ccccc1)C1(O)CCCC1 (stereo not drawn),Potency,[1],inactive
O=C(CCN1CCN2CCCC2C1)N1c2ccccc2Sc2ccc(Cl)cc21 (stereo not drawn),Potency,[1],inactive
CCNC(=O)NCc1cccc(Cl)c1,Potency,[1],inactive
CCc1oc2ccccc2c1C(=O)c1cc(I)c(O)c(I)c1,Potency,[1],39.8 µM (active)
O=C(NCCc1c[nH]c2ccccc12)c1cccnc1,Potency,[1],inactive
COc1ccc(CN(CCN(C)C)c2ncccn2)cc1,Potency,[1],inactive
CC1=C(C(=O)O)N2C(=O)[C@@H](NC(=O)[C@H](N)c3ccccc3)[C@H]2SC1,Potency,[1],inactive
O=C(Nc1cccc(C2=NCCN2)c1)Nc1cccc(C2=NCCN2)c1,Potency,[1],inactive
O=C(O)CCNC(=O)c1ccccc1,Potency,[1],inactive
Cc1nc(-c2ccc(Cl)cc2)oc1COC(C)(C)C(=O)O,Potency,[1],inactive
CC(C)(C)NC[C@H](O)COc1nsnc1N1CCOCC1,outcome,[2],inactive
same,Potency,[3],inactive
same,viability change,[3],2.77%
same,outcome,[4],inactive
same,outcome,[5],inactive
same,outcome,[6],inactive
same,outcome,[7],inactive
same,Potency,[1],inactive
O=C(O)C(Cc1cc(I)c(O)c(I)c1)c1ccccc1 (stereo not drawn),Potency,[1],inactive
CCOC(=O)[C@H](CCc1ccccc1)N[C@@H](C)C(=O)N1[C@H](C(=O)O)C[C@H]2CCCC[C@@H]21,outcome,[2],inactive
same,Potency,[3],inactive
same,viability change,[3],-5.88%
same,outcome,[4],inactive
same,outcome,[5],inactive
same,outcome,[6],inactive
same,outcome,[7],inactive
same,Potency,[1],inactive
Nc1nc(N)c(-c2ccccc2)s1,Potency,[1],inactive
NS(=O)(=O)c1cc(C(=O)O)cc(N2CCCC2)c1Oc1ccccc1,Potency,[1],inactive
O=C(CCCN1CC=C(n2c(=O)[nH]c3ccccc32)CC1)c1ccc(F)cc1,Potency,[1],inactive
CC(=O)Nc1ccc(OCC(O)CNC(C)C)cc1 (stereo not drawn),Potency,[1],inactive
COc1ccc(C(=O)c2ccccc2O)c(O)c1,Potency,[1],inactive
CC(=O)OCC1=C(C(=O)O)N2C(=O)[C@@H](NC(=O)CSc3ccncc3)[C@H]2SC1,activation,[8],0.5% (inactive)
same,outcome,[9],inactive
same,outcome,[10],inactive
Cc1cc(NS(=O)(=O)c2ccc(N)cc2)nc(C)n1,Potency,[1],inactive
CCCCCCCCCCCCCC(=O)OC(C)C,Potency,[1],inactive
CCOc1cc(OCC)c(C(=O)CCC(=O)O)cc1OCC,Potency,[1],inactive
N#CCC(=O)NN,Potency,[1],inactive
CN=C(N)NCCC[C@H](N)C(=O)O,outcome,[2],inactive
same,Potency,[3],inactive
same,viability change,[3],2.51%
same,outcome,[4],inactive
same,outcome,[5],inactive
same,outcome,[6],inactive
same,outcome,[7],inactive
same,Potency,[1],inactive
Cc1ncc(CO)c(C=O)c1O,Potency,[1],inactive
CCN(CC)CCOC(=O)C(Cc1cccc2ccccc12)CC1CCCO1 (stereo not drawn),Potency,[1],inactive
O=C(O)Cc1csc(-c2ccc(Cl)cc2)n1,Potency,[1],inactive
CN1CCc2cccc3c2[C@H]1Cc1ccc(O)c(O)c1-3,Potency,[1],inactive
NC(N)=NCc1cccc(I)c1,outcome,[2],inactive
same,activation,[8],-0.0625% (inactive)
same,Potency,[3],20.6 µM (active)
same,viability change,[3],2.28%
same,outcome,[4],inactive
same,outcome,[9],inactive
same,outcome,[10],inactive
same,outcome,[5],inactive
same,outcome,[6],inactive
same,outcome,[7],inactive
same,Potency,[1],inactive
